Shiga toxin inh – Shiga toxin inhibition | hit rate 9.2% among 290,000 | Vero cells, Shiga toxin protein synthesis inhibition reporter | inhibition, % at 38.7 µM | AID 2315; in the data active = inhibition mostly above about 28%, no sharp cut-off; inactive = mostly below about 43%; note: 0% is about no effect
Pf growth 96h – inhibits malaria parasite growth, 96 h; P. falciparum luciferase reporter growth, 96 h; Potency, µM (highest dose often 28.7 µM), inactives show top-dose activity change, negative = inhibition, usual class: inhibitors; hit rate 6.9% among 320,000; note: potency is the fitted concentration of half-maximal effect; % is set by controls: 0 for no effect and ±100 for the full control effect
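96 h incubation, 37 C, 5% CO2, of luciferase-reporter P. falciparum-infected RBCs (2% hematocrit, 0.05% parasitemia final) with test compounds; endpoint luminescence.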
HCMV inh – human cytomegalovirus inhibition. hit rate 4.5% among 410,000. HFF cells, HCMV-luciferase reporter, 72 h; active compounds read low. activity change, negative = inhibition, % at 57.5 µM; in the data active = activity change below about -60%; inconclusive = no clear call, values can overlap the other calls; inactive = above about -39%; note: % is set by controls: 0 for no effect and ±100 for the full control effect
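Cell-based, HFFs, 1000 cells/well, 16 h 37C; cpds in DMSO + HCMV-luc, MOI 1 PFU/cell; 72 h 37C; OneGlo luminescence after 5 min RT; norm. to buffer vs Salinomycin 10uM.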
Pf growth 48h – P. falciparum growth inhibition at 48 hours (one generation). P. falciparum luciferase growth in erythrocytes, 48 h. Potency, µM (top dose mostly 28.7 µM), without a hit: at the top dose activity change, negative = inhibition, hits mostly inhibitors. hit rate 5.9% among 310,000. AID 504832; note: potency is the fitted concentration of half-maximal effect; % is set by controls: 0 for no effect and ±100 for the full control effect
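Compounds are pin-transferred into medium, infected erythrocytes (2% hematocrit, 0.1% parasitemia final) are added, and plates sit one parasite generation at 37 C in 5% CO2. Detection reagent is then added and luminescence measured.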
HCV inh – blocks hepatitis C virus; Huh7.5.1 HCVcc-Cre infection, luciferase reporter, 44 h; hit rate 3.4% among 340,000; Potency, µM (titrated, usually from 41.8 µM), inactives show at the top dose activity change, negative = inhibition, usual class: inhibitors; note: potency is the fitted concentration of half-maximal effect; % is set by controls: 0 for no effect and ±100 for the full control effect
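Cells seeded at 1,000/well and cultured 4 h, then compounds added followed by HCVcc-Cre virus (~0.5 moi). After 44 h further culture, luciferase substrate was added, plates held 15 min at room temperature, and luminescence read for 15 sec.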
CHX counter – affects cycloheximide protein synthesis inhibition readout, counter-screen; hit rate 12% among 300,000; cell reporter, cycloheximide protein synthesis inhibition counterscreen; max response, %; AID 2314; in the data active = max response mostly above about 13%, no sharp cut-off; inactive = mostly below about 14%; note: read at 38.3 µM for the half of the compounds with a filed dose; 0% is about no effect
* = called active by the depositor; ? = inconclusive; · = no result shown; + = active, no number. Most compounds without a hit are left out; they make up all but 21% or so of the library. Unless noted, calls come from the whole dose curve; as a rule, active = well fitted inhibition curve with a large enough effect; inconclusive = small, poorly fitted or top-dose-only effect, or another doubt; inactive = no such curve, though single readings can be large or run the other way.

SMILES	Shiga toxin inh	Pf growth 96h	HCMV inh	Pf growth 48h	HCV inh	CHX counter
Cc1nc2cc(NC(=O)c3ccc([N+](=O)[O-])s3)ccc2s1	52*	?	-94*	?	?	34*
CC(C)Cc1cc(C(=O)N(C)C2CCCN(Cc3ccccc3F)C2)n(C)n1 (centres undefined)	-3	28%	-9	-21%	-15%	-2
O=C(Nc1ccc([N+](=O)[O-])cc1)c1cc2ccccc2nc1Cl	8	?	-23	?	-22%	20*
O=C(NC1CCCCC1)c1ccc(CSc2nc3cccnc3n2Cc2ccc(F)cc2)cc1	·	·	-1	·	·	·
CCOc1ccc2nc(SCC(=O)Nc3ccc(S(=O)(=O)N4CCCC4)cc3)c(C)cc2c1	19	?	-2	?	?	-1
COc1cc(OC)cc(C(=O)Nc2ccc(S(=O)(=O)Nc3ccccn3)cc2)c1	-15	?	-20	4%	-4%	-6
COc1ccc2c(c1OC)C(=O)OC2	-18	88%	0	49%	11%	-2
COc1ccc(NC(=O)/C(C#N)=C/c2ccc[nH]2)c(OC)c1	-20	10%	44	22%	-2%	11
Cc1ccc2nc(-c3ccc(NC(=O)CNC4CC4)cc3)sc2c1	95*	238%	134	241%	?	42*
CCCCC(=O)Nc1ccc(NC(=O)CCCC)nc1	63	-11%	16	13%	-3%	13*
CCCC(=O)N1CCC2(CC1)CN(C(=O)Nc1cccc(F)c1)[C@H](CO)c1c2c2ccc(OC)cc2n1C	·	·	-21	·	·	·
Nc1c(N(CCC2=CCCCC2)C(=O)CCCOc2ccccc2)c(=O)[nH]c(=O)n1Cc1ccccc1	·	7%	-24	-14%	-19%	·
Cc1ccc(C(=O)Nc2cccc(S(=O)(=O)N3CCCCC3)c2)cc1[N+](=O)[O-]	·	8.3µM*	-34	4.7µM*	7.1µM*	·
CC(=O)c1ccc(-c2nnc(CCC(=O)N3CCCC(C(=O)CC(C)C)C3)o2)s1 (centres undefined)	80*	18%	20	-16%	-2%	34*
Cc1ccc(-c2nc3n(n2)C(c2ccccc2Cl)C=C(c2ccc(Cl)cc2)N3)cc1 (centres undefined)	·	·	-4	·	·	·
Cc1[nH]nc(SCC(=O)N2CCCC2)c1[N+](=O)[O-]	21	-29%	-13	20%	1%	0
COc1ccc(OC)c2[nH]c(=O)c(CCNC(=O)c3ccc(S(=O)(=O)N(C)C)cc3)cc12	7	80%	2	7%	?	6
COc1ccc(-c2csc(-c3nc(-c4ccc(Br)s4)cs3)n2)cc1F	·	·	3	·	·	·
O=c1[nH]c2cc3c(cc2cc1CN(CCO)S(=O)(=O)c1ccccc1Cl)OCCO3	-11	0.66µM*	28	·	-2%	-6
CC(C)(CO)CNC(=O)CCc1nnc(CCCc2ccccc2)o1	36	?	-1	22%	15%	22*
COCCNC(=O)C(=O)Nc1cccc(Br)c1	40	88%	-14	·	-7%	23*
Cc1ccc(-c2cc(C(=O)N/N=C/c3c(C)nn(C)c3C)c3ccccc3n2)cc1C	49	?	19	·	35µM*	19*
COc1ccc(CCNC(=O)c2noc3c2CCCC3)cc1OC	2	?	28	-21%	-15%	9.1*
Cc1cccc(C2=NN(c3ccccc3)[C@H](CO)[C@H]2C)c1	+	·	·	·	·	22
Nc1c(S(=O)(=O)c2cccs2)c2nc3ccccc3nc2n1Cc1cccs1	-14	8.3µM*	·	?	-9%	-3
SMILES	Shiga toxin inh	Pf growth 96h	HCMV inh	Pf growth 48h	HCV inh	CHX counter
CC1(C(=O)N2CCN(Cc3ccccc3Cl)CC2)CC1(Cl)Cl (centres undefined)	120*	?	21	12%	9%	20*
Cc1c(Cc2ccccc2)c(=O)oc2cc(OCC(=O)NCc3ccccn3)ccc12	12	?	-63*	?	?	-4
O=C1CCCC/C1=N\Nc1ccc(C2CCCCC2)cc1	64*	0%	·	221%	·	39*
Cc1cc(Br)ccc1NC(=O)COc1cc(=O)n(C)c2ccccc12	·	·	-3	·	·	·
O=C(Nc1ccc2c(c1)OCCO2)C1CCN(S(=O)(=O)c2cccs2)CC1	23	5%	-29	·	-12%	24*
COc1ccc(C2C(C(=O)c3ccco3)=C(O)C(=O)N2CC2CCCO2)c(OC)c1 (centres undefined)	-7	-20%	11	4%	9%	2
COC(=O)C1=NN(c2ccccc2)C2(S1)S/C(=C\c1ccccc1)C(=O)N2c1ccccc1 (centres undefined)	-18	·	9	13µM*	?	-3
COc1cc(C(=O)NC2CC3CCCC(C2)N3CC(=O)Nc2ccccc2)cc(OC)c1OC (centres undefined)	-16	-2%	30	?	-6%	1
C=C(C)Cn1cnc2c(oc3nc4c(cc32)CCCC4)c1=O	46*	12µM*	102	140%	1%	33*
Cn1ccc2c(OCC(=O)Nc3cc(C(F)(F)F)ccc3Cl)cccc2c1=O	·	·	-29	·	·	·
N#Cc1ccc2nc(-c3ccc(CN4CCC(c5nc6ccccc6[nH]5)CC4)cc3)c(-c3ccccc3)nc2c1	·	·	10	·	·	·
Cc1nn(CCCC(=O)NCc2ccccc2)c(=O)c2c1sc1ccccc12	·	·	-33	·	·	·
C/C(N)=C(/C#N)C(=O)COC(=O)c1ccccc1O	+	56%	8	38%	-2%	24*
O=C(Nc1cccc(S(=O)(=O)N2CCOCC2)c1)c1cc(S(=O)(=O)N2CCOCC2)c(Cl)cc1Cl	·	·	-31	·	?	·
Cc1ccc(Sc2ncccc2C(=O)NCc2cc([N+](=O)[O-])ccc2O)cc1C	1	-27%	5	3%	12%	-3
Cc1ncc(C(=O)Nc2ccccc2)[nH]1	·	·	51	·	8%	·
CN(C)c1ccc(/C=C2\c3ccccc3C(=O)N2c2ccccc2)cn1	·	·	34	·	·	·
CCC(=O)Nc1cc(C(=O)OCC(=O)c2ccccc2Cl)ccc1C	106*	34%	83	84%	9%	45*
O=C1NCCC/C1=N/Nc1cc(F)ccc1F	42*	114%	-24	70%	-22%	36*
Cc1cccc2[nH]c3c(N4CC=C(c5ccc(F)cc5)CC4)ncnc3c12	-4	?	?	10µM*	13µM*	2
Cn1nc(C(=O)OCC(=O)Nc2ccc(SC(F)F)cc2)c2ccccc2c1=O	·	·	13	·	5%	·
CCOc1ccccc1-c1noc(CSc2nnc(-c3ccncc3)n2-c2ccc(F)cc2)n1	·	·	-4	·	·	·

Assay outcomes: PubChem, National Center for Advancing Translational Sciences (NCATS)
